Source: the supplement of paper PMC8728848
About 410 targets per protein were measured; listed, in parts, are those with the strongest signals and a random draw of the rest.

Columns and labels:
Experiment in all cases: glycan array binding signal (z-score within array); higher = stronger binding
Settings in all cases: glycan notation: IUPAC condensed, linker removed
[1] = biological target: Fuc(a1-2)Gal(b1-3)GalNAc(a1-3)[Fuc(a1-2)]Gal(b1-4)Glc
Procedure, shortened: (§1)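 From the Consortium for Functional Glycomics database, 3228 arrays were curated, keeping only those whose protein sequence was available. Binding is given as a within-array Z-score averaged across arrays sharing a protein sequence and across linkers. Negative Z-scores can be read as non-binding.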

[2] = biological target: Fuc(a1-2)Gal(b1-3)GlcNAc(b1-3)Gal(b1-4)Glc
Procedure, shortened: as §1

[3] = biological target: Fuc(a1-2)Gal(b1-3)GlcNAc(b1-3)[Fuc(a1-2)Gal(b1-3)GlcNAc(b1-6)]GalNAc
Procedure, shortened: as §1

[4] = biological target: Fuc(a1-2)Gal(b1-4)[Fuc(a1-3)]GlcNAc(b1-3)Gal(b1-4)[Fuc(a1-3)]GlcNAc
Procedure, shortened: as §1

[5] = biological target: Fuc(a1-2)[Gal(a1-3)]Gal(b1-3)GlcNAc(b1-6)GalNAc
Procedure, shortened: as §1

[6] = biological target: Fuc(a1-2)[Gal(a1-3)]Gal(b1-4)GlcNAc(b1-3)GalNAc
Procedure, shortened: as §1

[7] = biological target: Fuc(a1-2)[GalNAc(a1-3)]Gal(b1-4)GlcNAc(b1-3)Gal(b1-4)GlcNAc(b1-3)Gal(b1-4)GlcNAc
Procedure, shortened: as §1

[8] = biological target: Fuc(a1-3)[Gal(b1-4)]GlcNAc(b1-2)Man(a1-3)[Fuc(a1-3)[Gal(b1-4)]GlcNAc(b1-2)Man(a1-6)]Man(b1-4)GlcNAc(b1-4)GlcNAc
Procedure, shortened: as §1

[9] = biological target: Gal(a1-3)Gal(b1-3)[Fuc(a1-4)]GlcNAc(b1-2)Man(a1-3)[Gal(a1-3)Gal(b1-3)[Fuc(a1-4)]GlcNAc(b1-2)Man(a1-6)]Man(b1-4)GlcNAc(b1-4)GlcNAc
Procedure, shortened: as §1

[10] = biological target: Gal(b1-3)GlcNAc(b1-2)Man(a1-3)[Gal(b1-3)GlcNAc(b1-2)Man(a1-6)]Man(b1-4)GlcNAc(b1-4)[Fuc(a1-6)]GlcNAc
Procedure, shortened: as §1

[11] = biological target: Gal(b1-3)GlcNAc(b1-3)Gal(b1-4)GlcNAc(b1-2)Man(a1-3)[Gal(b1-3)GlcNAc(b1-3)Gal(b1-4)GlcNAc(b1-2)Man(a1-6)]Man(b1-4)GlcNAc(b1-4)GlcNAc
Procedure, shortened: as §1

Gal(b1-3)GlcNAc6S = biological target: Gal(b1-3)GlcNAc6S
Procedure, shortened: as §1

[12] = biological target: Gal(b1-3)[Fuc(a1-4)]GlcNAc(b1-2)Man
Procedure, shortened: as §1

[13] = biological target: Gal(b1-4)GlcNAc(b1-2)Man(a1-3)Man(b1-4)GlcNAc(b1-4)GlcNAc
Procedure, shortened: as §1

[14] = biological target: Gal(b1-4)GlcNAc(b1-3)Gal(b1-4)GlcNAc
Procedure, shortened: as §1

[15] = biological target: Gal(b1-4)GlcNAc(b1-3)Gal(b1-4)GlcNAc(b1-2)Man(a1-3)[Gal(b1-4)GlcNAc(b1-3)Gal(b1-4)GlcNAc(b1-2)Man(a1-6)]Man(b1-4)GlcNAc(b1-4)[Fuc(a1-6)]GlcNAc
Procedure, shortened: as §1

[16] = biological target: Gal(b1-4)GlcNAc(b1-3)Gal(b1-4)GlcNAc(b1-2)[Gal(b1-4)GlcNAc(b1-3)Gal(b1-4)GlcNAc(b1-6)]Man(a1-6)[Gal(b1-4)GlcNAc(b1-3)Gal(b1-4)GlcNAc(b1-2)Man(a1-3)]Man(b1-4)GlcNAc(b1-4)[Fuc(a1-6)]GlcNAc
Procedure, shortened: as §1

[17] = biological target: Gal(b1-4)GlcNAc(b1-3)Gal(b1-4)GlcNAc(b1-3)Gal(b1-4)GlcNAc(b1-2)Man(a1-3)[Gal(b1-4)GlcNAc(b1-3)Gal(b1-4)GlcNAc(b1-3)Gal(b1-4)GlcNAc(b1-2)Man(a1-6)]Man(b1-4)GlcNAc(b1-4)GlcNAc
Procedure, shortened: as §1

[18] = biological target: Gal(b1-4)GlcNAc(b1-3)Gal(b1-4)GlcNAc(b1-3)Gal(b1-4)GlcNAc(b1-2)Man(a1-3)[Gal(b1-4)GlcNAc(b1-3)Gal(b1-4)GlcNAc(b1-3)Gal(b1-4)GlcNAc(b1-2)Man(a1-6)]Man(b1-4)GlcNAc(b1-4)[Fuc(a1-6)]GlcNAc
Procedure, shortened: as §1

Gal3S(b1-4)Glc6S = biological target: Gal3S(b1-4)Glc6S
Procedure, shortened: as §1

[19] = biological target: Gal3S(b1-4)[Fuc(a1-3)]GlcNAc
Procedure, shortened: as §1

Gal6S(b1-4)Glc = biological target: Gal6S(b1-4)Glc
Procedure, shortened: as §1

Gal6S(b1-4)Glc6S = biological target: Gal6S(b1-4)Glc6S
Procedure, shortened: as §1

GalNAc(b1-3)Gal = biological target: GalNAc(b1-3)Gal
Procedure, shortened: as §1

[20] = biological target: GalNAc(b1-3)Gal(a1-4)Gal(b1-4)GlcNAc
Procedure, shortened: as §1

[21] = biological target: GalNAc(b1-3)Gal(a1-4)Gal(b1-4)GlcNAc(b1-3)Gal(b1-4)Glc
Procedure, shortened: as §1

GalNAc(b1-3)GalNAc = biological target: GalNAc(b1-3)GalNAc
Procedure, shortened: as §1

GalNAc3S(b1-4)GlcNAc3S = biological target: GalNAc3S(b1-4)GlcNAc3S
Procedure, shortened: as §1

GalNAc6S(b1-4)GlcNAc = biological target: GalNAc6S(b1-4)GlcNAc
Procedure, shortened: as §1

Glc(b1-6)Glc = biological target: Glc(b1-6)Glc
Procedure, shortened: as §1

B1: Gs78B-bfa-542-29-542 (Bacteroides fragilis) (protein)
chain: SEDINRNPLLPTKEDEKMDGVIYGAYLPNLEKSVIPIGTASESTEPVNRYQIGVNLAGDAWAGYMSPRDNKFNGSKNFTNYFMYENWVNYVYSFMVTDVYSPWMQIKRISQDEGTRNDEIYALAQIIKIAALHRTTDMFGPIPYSQVGKGSFKVAYDSQESVYRSFLKELEEAVQTLDDYSNKSKEVLPAFDIVYNGDVNKWMRFANSLMLRLAIRVRFADAGLAKEYAEKAVKHPAGLINSKELAAQMGKGAGLQMKNPLKVINEEYNDTRMGATIYSYLAGYNDARAAVYFVKNNGFKAVRCGIAKSGDAYNGFTRPNVHEDDPLYWMKASEVCFLKAEGALAGFDMGGSAGDFYNAGIRMSFSENGLDNSSAETYLKDSTRKPANYTDTSNGELSANAPSSITIRWENGATEEEKLERIITQKYLAIFPNGQEAWTEWRRTGYPRQIVVAENKTNSAVLIGNGYDLGGVRRLPYPRTEYEQNGENLHNAISQYLGGVDNAATKVWWDKKSK
glycan array binding signal (z-score) [1]: 0.024
glycan array binding signal (z-score) [2]: -0.826
glycan array binding signal (z-score) [3]: 0.287
glycan array binding signal (z-score) [4]: -0.816
glycan array binding signal (z-score) [5]: 2.8
glycan array binding signal (z-score) [6]: 0.185
glycan array binding signal (z-score) [7]: 1.31
glycan array binding signal (z-score) [8]: 1.04
glycan array binding signal (z-score) [9]: 4.3
glycan array binding signal (z-score) [10]: 1.53
glycan array binding signal (z-score) [11]: -0.404
glycan array binding signal (z-score) (Gal(b1-3)GlcNAc6S): 2.8
glycan array binding signal (z-score) [12]: -0.693
glycan array binding signal (z-score) [13]: 0.534
glycan array binding signal (z-score) [14]: -0.463
glycan array binding signal (z-score) [15]: 2.98
glycan array binding signal (z-score) [16]: 3.42
glycan array binding signal (z-score) [17]: 2.01
glycan array binding signal (z-score) [18]: 3.12
glycan array binding signal (z-score) (Gal3S(b1-4)Glc6S): -0.778
glycan array binding signal (z-score) [19]: -0.801
glycan array binding signal (z-score) (Gal6S(b1-4)Glc): 0.825
glycan array binding signal (z-score) (Gal6S(b1-4)Glc6S): 0.798
glycan array binding signal (z-score) (GalNAc(b1-3)Gal): -0.448
glycan array binding signal (z-score) [20]: 0.47
glycan array binding signal (z-score) [21]: 1.12
glycan array binding signal (z-score) (GalNAc(b1-3)GalNAc): -0.725
glycan array binding signal (z-score) (GalNAc3S(b1-4)GlcNAc3S): -0.813
glycan array binding signal (z-score) (GalNAc6S(b1-4)GlcNAc): -0.336
glycan array binding signal (z-score) (Glc(b1-6)Glc): -0.312
